Reference: PubChem BioAssay (NCATS)
Several values for one entry are separate records, joined by “and”; a condition that tells them apart may be missing. Identical values can stand only once. Results filed as inconclusive are left out. Entries that show only a call come without a potency. Unmarked numbers belong to inactive results. Activity calls are given as the source filed them. Calls come from the whole dose curve; as a rule, active = well fitted inhibition curve with a large enough effect; inconclusive = small, poorly fitted or top-dose-only effect; inactive = flat fitted curve, though single readings scatter.

Legend:
HaCat [1] = assay: Cytotoxic Profiling of Annotated Libraries Using Quantitative High-Throughput Screening (AID 1296008); conditions: Five cell lines viability, CellTiter-Glo ATP luminescence, 48-72 h; max response: hits give low values
In short: (§1)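 Compounds were pin-transferred onto cells and incubated 48 or 72 hr at 37 degree Celsius, 95% humidity. CellTiter-Glo was added, plates sat 10 min at room temperature, then ATP-coupled luminescence was imaged as the viability read-out.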

KB-3-1 = assay: as above; conditions: Five cell lines viability, CellTiter-Glo ATP luminescence, 48-72 h; max response: hits give low values
In short: as §1

NIH3T3 = assay: as above; conditions: Five cell lines viability, CellTiter-Glo ATP luminescence, 48-72 h; max response: hits give low values
In short: as §1

HACAT [2] = assay: qHTS assay to identify novel small-molecules to repurpose for Merkel cell carcinoma treatment (AID 1296009); conditions: MCC and control cell lines, CellTiter-Glo viability, 72 h; at 44.8 µM (top of the series) unless noted; note: potency is the fitted concentration of half-maximal effect
In short: (§2)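 qHTS format: cells treated with library compounds in DMSO across 8 (NPC) or 11 (MIPE) concentrations. Readout after 72 hr at 37 degree celsius was CellTiter-Glo luminescence.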

MCC-13 = assay: as above; conditions: MCC and control cell lines, CellTiter-Glo viability, 72 h; series mostly up to 46 µM
In short: as §2

MCC-26 = assay: as above; conditions: MCC and control cell lines, CellTiter-Glo viability, 72 h; series mostly up to 46 µM
In short: as §2

MKL-1 = assay: as above; conditions: MCC and control cell lines, CellTiter-Glo viability, 72 h; series mostly up to 46 µM
In short: as §2

MKL-2 = assay: as above; conditions: MCC and control cell lines, CellTiter-Glo viability, 72 h; series mostly up to 46 µM
In short: as §2

HEK293T = assay: as above; conditions: MCC and control cell lines, CellTiter-Glo viability, 72 h; at 44.8 µM (top of the series)
In short: as §2
Note: nearly all actives have a fitted effect of over 60% in size.

| Compound | outcome (HaCat [1]) | max response (KB-3-1) | max response (NIH3T3) | outcome (HACAT [2]) | Potency (MCC-13) | Potency (MCC-26) | Potency (MKL-1) | Potency (MKL-2) | max response (HaCat [1]) | outcome (HEK293T) | outcome (NIH3T3) |
| --- | --- | --- | --- | --- | --- | --- | --- | --- | --- | --- | --- |
| CCOC(=O)NC(O)C(Cl)(Cl)Cl (configuration not stated) | inactive | 11.7% | 0.136% | inactive | inactive | inactive | inactive | inactive |  |  |  |
| CCC(=O)O[C@H]1CC[C@H]2[C@@H]3CCC4=CC(=O)CC[C@]4(C)[C@H]3CC[C@]12C | inactive | -26.4% | 0.89% | inactive | inactive | inactive | inactive | inactive |  |  |  |
| c1cc2c(c(N3CCNCC3)c1)OCCO2 | inactive | -5.14% | 1.17% | inactive | inactive | inactive | inactive | inactive |  |  |  |
| CC1N=C(N)OC1c1ccccc1 (configuration not stated) | inactive | -3.1% | -2.85% | inactive [at 92 µM] | inactive | inactive | inactive | inactive |  |  |  |
| CCC(=O)OC1(c2ccccc2)CCN(C)CC1 |  | 2.4% | -0.056% |  | inactive | inactive | inactive | inactive | -5.78% |  |  |
| C=CCN1CC[C@]23CCCC[C@H]2[C@H]1Cc1ccc(O)cc13 | inactive | 20.9% | -4.67% | inactive | inactive | inactive | inactive | inactive |  |  |  |
| CCCCCCCCC(=O)NCc1ccc(O)c(OC)c1 |  | -3.93% | -70.4% |  | inactive | inactive | inactive | inactive | -25.6% |  |  |
| Oc1ccc([C@H]2CNCc3c2ccc(O)c3O)cc1O | inactive | -14.2% | -2.59% | inactive | inactive | inactive |  | 13.3 µM (active) |  |  |  |
| C[N+]1(C)[C@@H]2CC[C@H]1CC(OC(=O)C(CO)c1ccccc1)C2 (some centres not stated) |  | -14.7% and 4.2% | -5.19% |  | inactive | inactive | inactive | inactive | -1.21% | inactive |  |
| OC(O)C(Cl)(Cl)Cl | inactive | 1.25% |  | inactive | inactive | inactive | inactive | inactive |  |  | inactive |
| CCC1(CC)C(=O)NC(=O)NC1=O | inactive | -1.45% |  | inactive | inactive | inactive | inactive | inactive |  |  | inactive |
| Cc1ccc(N=CN(C)C=Nc2ccc(C)cc2C)c(C)c1 |  | 1.07% |  |  | inactive | inactive | inactive | inactive | -15.3% | inactive | inactive |
| NC1(c2ccccc2)CCCCC1 |  | 1.89% | -27.2% |  | inactive | inactive | inactive |  | 1.23% |  |  |
| COc1cc(CC(C)N)cc2c1OCO2 (configuration not stated) |  | -6.39% | -6.97% |  | inactive | inactive | inactive | inactive | 1.78% |  |  |
| CCN(CC)CCOC(=O)C(C)(c1ccccc1)c1ccccc1 | inactive | -6.01% | 1.33% | inactive | inactive | inactive | inactive | inactive |  |  |  |
| CN(C)CCc1c[nH]c2ccc(O)cc12 | inactive | 2.29% |  | inactive [at 92 µM] | inactive |  | inactive |  |  |  | inactive |
| COc1ccc(C(=O)N2CCCC2=O)cc1 |  | -8.06% | -15.7% and -0.26% |  | inactive | inactive | inactive | inactive | -10.2% and -4.53% | inactive |  |
| Oc1c(Br)cc(Br)cc1Br |  | -5.6% | -1.39% |  | inactive | inactive | inactive | inactive | -13% |  |  |
| Cc1ncc2n1-c1ccc(Cl)cc1C(c1ccccc1F)=NC2 | inactive | -24.4% | -10.5% | inactive | inactive | inactive | inactive | inactive |  |  |  |
| C[C@@H]1CC[C@H]2[C@@H](C)C(=O)O[C@@H]3O[C@@]4(C)CC[C@@H]1[C@]32OO4 | inactive | -14.6% | -3.92% | inactive | inactive | inactive | inactive | inactive |  |  |  |
| COc1ccc(CN2CCNCC2)c(OC)c1OC | inactive | 5.8% | 1.76% | inactive | inactive | inactive | inactive | inactive |  |  |  |
| CNC(=O)NC(O)C(Cl)(Cl)Cl (configuration not stated) | inactive | 2.2% | -0.697% | inactive | inactive | inactive | inactive | inactive |  |  |  |
